Bioassay records as filed in PubChem.
In the library only some 1.5% were active in any assay of this set; here they are far more common.
ALOX12 inh: ALOX12 (human) lipoxygenase inhibition. 580,000 compounds, 1.1% hits. P18054. purified 12hLO, xylenol orange hydroperoxide absorbance. Potency, µM (series often up to 108 µM), actives largely listed as inhibitors
Target sequence (P18054 whole entry, looked up): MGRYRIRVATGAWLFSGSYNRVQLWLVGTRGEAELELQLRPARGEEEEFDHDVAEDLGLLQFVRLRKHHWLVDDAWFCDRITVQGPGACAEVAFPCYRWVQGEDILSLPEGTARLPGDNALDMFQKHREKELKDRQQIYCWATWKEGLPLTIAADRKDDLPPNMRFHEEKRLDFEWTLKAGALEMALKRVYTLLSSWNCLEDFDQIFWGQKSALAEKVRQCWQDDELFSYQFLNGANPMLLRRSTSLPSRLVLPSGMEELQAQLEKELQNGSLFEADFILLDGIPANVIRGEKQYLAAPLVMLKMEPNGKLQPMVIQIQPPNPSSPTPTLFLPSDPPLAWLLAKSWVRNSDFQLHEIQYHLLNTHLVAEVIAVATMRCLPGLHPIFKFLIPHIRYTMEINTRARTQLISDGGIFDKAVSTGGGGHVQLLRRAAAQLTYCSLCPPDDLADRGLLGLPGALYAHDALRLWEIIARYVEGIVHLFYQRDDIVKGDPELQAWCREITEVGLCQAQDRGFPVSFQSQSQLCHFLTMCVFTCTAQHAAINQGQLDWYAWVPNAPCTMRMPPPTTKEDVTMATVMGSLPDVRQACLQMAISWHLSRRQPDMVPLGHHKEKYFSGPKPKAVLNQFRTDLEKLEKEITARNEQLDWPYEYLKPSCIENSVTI
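Purified human 12hLO at 150 nM in 25 mM Hepes, 0.01% Triton X-100, pH 7.0, preincubated 15 min at room temperature with compound. Reaction started with 40 uM arachidonic acid, 30 min at room temperature. Hydroperoxide measured by Fe-xylenol orange, 573/405 nm absorbance ratio.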
IL2 activator: activates IL-2 in a cell-based reporter assay. IL-2 activation reporter assay, cell-based qHTS; stimulated with anti-CD3/CD4/CD28 beads; in transgenic mouse T cells. activation, % (series mostly up to about 46 µM). 360,000 compounds, 0.065% hits; in the data active = activation above about 50%; inconclusive = mostly about 30% to 49%
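Quantitative HTS in unstimulated transgenic mouse T cells, with memory T cells as non-tolerant control and PMA/ionomycin as tolerance-bypass control. Compound pretreatment lasted 60 minutes before 18 h bead stimulation; EGFP/DsRed fluorescence read.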
Nrf2 activator: activates Nrf2 signaling; Potency, µM (series often up to 46.1 µM), hits mostly activators; AREc32 ARE-luciferase reporter (MCF7-derived line), luminescence, 24 h; 410,000 compounds, 0.31% hits; note: nearly all actives have a fitted effect of over 65% in size
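Each well held 1000 AREc32 cells, which were incubated with compound for 24 hr at 37 deg C after overnight attachment, and ARE reporter activity was quantified by firefly luciferase luminescence.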
Integrin act MD: activators of alpha7 integrin expression for muscular dystrophy. alpha7betagal myoblasts, beta-gal FDG fluorescence, 48 h. Potency, µM (highest dose often 38.3 µM), usual class: activators. 350,000 compounds, 0.064% hits. AID 624291; note: nearly all actives have a fitted effect of over 60% in size
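Alpha7betagal+/- myoblasts (passage 13) were plated 16-24 hr, then exposed to compounds (1:260 dilution of DMSO stock) for 48 hours at 37C. After MPER lysis, β-galactosidase reporter activity was read as FDG fluorescence (ex 480/em 540) after 30 minutes.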
uPA generation: blocks generation of uPA at the cell surface | cell surface uPA generation assay, qHTS | Potency, µM (titrated, usually from 38.3 µM), usual class: inhibitors | 330,000 compounds, 0.31% hits | AID 540303; active = well fitted inhibition curve with a large enough effect; inconclusive = small, poorly fitted or top-dose-only effect; inactive = no such curve, though single readings can be large or run the other way; tested in mouse RAW 264.7 cells; note: nearly all actives have a fitted effect of over 55% in size
Hits are given with their value; ! = not active in a repeat; [ ] = remark or other dose. Unless noted, calls come from the whole dose curve; as a rule, active = well fitted curve in the direction sought with a large enough effect; inconclusive = small, poorly fitted or top-dose-only effect, or another doubt; inactive = no such curve, though single readings can be large; an effect the other way counts as inactive or inconclusive.

What do the screens show for `O=C(NC(=S)Nc1ccc(Cl)c(C(=O)O)c1)c1cccc(COc2ccccc2)c1`?
ALOX12 inh: 11.2µM; IL2 activator: inactive; Nrf2 activator: inactive; Integrin act MD: inconclusive; uPA generation: inactive

Results for c1ccc(-c2ccc(-c3nc(-c4cccnc4)no3)cc2)cc1 ?
ALOX12 inh: inactive; IL2 activator: inactive; Nrf2 activator: inactive; Integrin act MD: inactive; uPA generation: inactive

What do the screens show for `Cc1[nH]c(C)c(C(=O)/C=C/c2ccc([N+](=O)[O-])cc2)c1C`?
ALOX12 inh: 32µM; IL2 activator: inactive; Nrf2 activator: inconclusive; Integrin act MD: inactive; uPA generation: inconclusive

How did CCOC(=O)c1c(NC(=O)C2=C(C)NC(=S)NC2c2ccc(F)cc2F)sc(C)c1C (configuration not stated) do in these assays?
ALOX12 inh: 39.8µM; IL2 activator: inactive; Nrf2 activator: inactive; Integrin act MD: inactive; uPA generation: inactive

How did Cn1c(Cn2ccnc2)nnc1C1CC(NC(=O)c2ccsc2)C1 (configuration not stated) do in these assays?
ALOX12 inh: inactive

What do the screens show for `O=c1cc(-c2ccc(F)cc2)oc2ccccc12`?
ALOX12 inh: inactive; IL2 activator: inactive; Nrf2 activator: 11.2µM; Integrin act MD: inactive; uPA generation: inactive

What do the screens show for `Cc1ccc(C(O)CNC(=O)Nc2cc(C)ccc2C)cc1` (configuration not stated)?
ALOX12 inh: inactive

How did CCCCCNc1ncnc2c1CN(C1CCCNCC1)C(=O)CN2C (configuration not stated) do in these assays?
ALOX12 inh: inactive[6.33 µM]

Results for CCOc1cc(-c2nc(C3CC(=O)N(c4ccc(OC)cc4)C3)no2)cc(OCC)c1OCC (configuration not stated) ?
ALOX12 inh: inactive

Results for O=C(Nc1ccc(Cl)cc1)c1nc2c(o1)CCN(Cc1cccc(O)c1)CC2 ?
ALOX12 inh: inactive

Results for O=C(/C=C/C(=O)c1ccc(Cl)cc1)c1ccccc1 ?
ALOX12 inh: 2.51µM

How did Cc1ccc(C)c(S(=O)(=O)N/N=C2/CCCc3ccccc32)c1 do in these assays?
ALOX12 inh: inactive; IL2 activator: inactive; Nrf2 activator: inactive; Integrin act MD: inactive; uPA generation: inactive

What do the screens show for `CC(=O)c1sc2nc(-c3cccs3)ccc2c1N`?
ALOX12 inh: inconclusive; IL2 activator: inactive; Nrf2 activator: 13µM; Integrin act MD: inactive; uPA generation: inactive

What do the screens show for `CC1=NNC(=O)C1CC(=O)N/N=C/C(Br)=C/c1ccccc1` (configuration not stated)?
ALOX12 inh: inactive; IL2 activator: inactive; Nrf2 activator: inconclusive; Integrin act MD: inactive; uPA generation: inactive

How did O=C(O)c1cccc(NC(=S)NCc2ccccc2)c1 do in these assays?
ALOX12 inh: inconclusive; IL2 activator: inactive; Nrf2 activator: inactive; Integrin act MD: inactive; uPA generation: inactive

Results for CCCNC(=O)N(C1CCOCC1)C1CCN(C(=O)CCc2ccc(OC)cc2)CC1 ?
ALOX12 inh: inactive

What do the screens show for `O=C(N/N=C/c1ccccc1)c1ccc2c(c1)OCO2`?
ALOX12 inh: inactive; IL2 activator: inactive; Nrf2 activator: inactive; Integrin act MD: inactive; uPA generation: inconclusive

Results for Cc1ccc(Cc2c(-c3ccc(C#N)cc3)nc3ccc(Br)cn23)cc1 ?
ALOX12 inh: 20µM; IL2 activator: inactive; Nrf2 activator: inactive; Integrin act MD: inactive

What do the screens show for `O=C(NCCc1ccccn1)c1nc(-c2ccccc2)cc2[nH]ccc12`?
ALOX12 inh: inactive

Results for Cc1ccc(-n2c(C)cc(/C=C3\SC(=O)NC3=O)c2C)cc1 ?
ALOX12 inh: inactive; IL2 activator: inactive; Nrf2 activator: inactive; Integrin act MD: inactive; uPA generation: inconclusive

Results for Cc1cccc(C)c1NC(=S)Nc1ccc(Cl)c(Cl)c1 ?
ALOX12 inh: inconclusive; IL2 activator: inactive; Nrf2 activator: inactive; Integrin act MD: inactive; uPA generation: inactive

What do the screens show for `CN(C)c1ccc(/C=N/NC(=S)NCc2ccccc2)cc1`?
ALOX12 inh: inconclusive; IL2 activator: inactive; Nrf2 activator: inactive; Integrin act MD: inactive; uPA generation: inactive

How did CCNCc1ccc(-c2ccccc2)o1 do in these assays?
ALOX12 inh: 15.8µM!

How did CCOC(=O)c1cnc(-n2nc(C)cc2C)nc1NCCc1ccccc1 do in these assays?
ALOX12 inh: 44.7µM; IL2 activator: inactive; Nrf2 activator: inactive; Integrin act MD: inactive; uPA generation: inactive

Results for Cc1cc(NC(=O)c2ccc(Cl)cc2)cc(C)c1OCC(=O)N1CCOCC1 ?
ALOX12 inh: inactive; IL2 activator: inactive; Nrf2 activator: inactive; Integrin act MD: inactive; uPA generation: 4µM

What do the screens show for `Cc1c2cc(O)c(=O)cc-2oc2cc(O)c(O)cc12`?
ALOX12 inh: 5.62µM; IL2 activator: inactive; Nrf2 activator: inactive; Integrin act MD: inactive
